Test [1] can be described thus: kinase inhibitors against Plasmodium liver-stage infection, cell-based, known kinase inhibitor set, luminescence, hepatoma host viability (AID 624392).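 Also: infected cells incubated roughly two days before readout.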 The settings on record: Plasmodium liver stage in hepatoma cells, luciferase luminescence, concentration not given here; liver cell % of control: measured here: host liver cell viability; parasite % of control: stronger effect = lower value.

Test [2] can be described thus: modulators of glucocorticoid suppression of NF-kB, cell-based, luciferase, IL-1B stimulus, dexamethasone (AID 624486).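 As to percent of negative control (+Dex): 100% = mean signal of vehicle control wells on the plate.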 The settings on record: NF-kB luciferase reporter, IL-1B + dexamethasone, luminescence; percent of negative control (+Dex): actives lie on both sides, concentration not given here; z-score: measured here: IL-1B alone, no Dex. For orientation: In a reporter assay the amount or activity of a reporter protein is the signal.

Test [3] in a line: kinase inhibitors altering Pseudomonas killing of worms, whole organism (AID 651566).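 Also: tested at 14 µM; sign flipped so higher z means a lower ratio.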 As to conditions: C. elegans killed by P. aeruginosa, survival ratio.
The nature of test [4]: activators of macrophage pro-inflammatory response, cell-based, murine, luminescence (AID 652131). The settings on record: murine macrophage pro-inflammatory reporter, stronger effect = higher value.
Test [5] addresses Cellular tumor antigen p53 (Homo sapiens) (UniProt P04637). Briefly: kinase inhibitors altering GFP-p53 stability in HPV16-positive cells, imaging, known kinase inhibitor set, EGFP/DsRed ratio (AID 1053116).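 Also: cells exposed to compounds for 24 h at 37 °C before reading.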 As to conditions: stronger effect = higher value; EGFP object count: measured here: GFP-p53 positive objects count.
Test [6] in a line: IRF3 reporter activation in THP-1 macrophages, cell-based, PMA-stimulated THP-1, luminescence (AID 1053176). As to conditions: PMA-differentiated THP-1, IRF3 reporter luminescence; stronger effect = higher value.
The nature of test [7]: survival rescue of mitochondrial mutant cells in low glucose, primary screen, MELAS cybrids, Rieske KO mouse fibroblasts, CellTiter-Glo (AID 1508586;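 active = mean z-score across replicates of 1.96 or higher in either the MELAS or the Rieske mutant cell line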;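 also: z relative to plate mean and SD of compound and empty wells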).
Where [8] appears, read: MELAS cybrid survival, CellTiter-Glo 48 h, stronger effect = higher value.
Setting [9] is: Rieske KO mouse fibroblast survival, CellTiter-Glo 72 h.

Active and inactive are the calls of the source. Unless noted, no rule for the calls is given here.

Sequence of Cellular tumor antigen p53 (Homo sapiens) (P04637 whole entry, looked up): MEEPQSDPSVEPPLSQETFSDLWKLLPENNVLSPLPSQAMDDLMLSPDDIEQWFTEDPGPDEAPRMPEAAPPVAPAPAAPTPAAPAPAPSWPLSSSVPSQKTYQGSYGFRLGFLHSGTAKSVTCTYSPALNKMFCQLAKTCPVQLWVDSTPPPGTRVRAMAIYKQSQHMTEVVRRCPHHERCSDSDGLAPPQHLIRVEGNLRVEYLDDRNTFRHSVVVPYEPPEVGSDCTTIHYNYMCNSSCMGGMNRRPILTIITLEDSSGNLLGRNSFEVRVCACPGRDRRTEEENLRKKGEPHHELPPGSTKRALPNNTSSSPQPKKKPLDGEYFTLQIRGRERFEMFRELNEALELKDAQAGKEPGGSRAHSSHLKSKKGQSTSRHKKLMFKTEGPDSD

In test [1], `COc1cccc(-n2cnc3c(N/N=C/c4ccncc4)ncnc32)c1` registered a liver cell % of control of 88.9%. Moreover, the parasite % of control in test [1] is 105% (inactive). The percent of negative control (+Dex) in test [2] was 104% (inactive). Further, the z-score in test [2] was 0.5; in test [3], -1.34 (inactive); in test [4], -0.055 (inactive); in test [7] (setting [8]), 2.14 (active); in test [7] (setting [9]), 0.0192. Further, the EGFP object count in test [5] was determined as 1.5. Moreover, the EGFP/DsRed ratio in test [5] is 0.0324 (inactive). Further, in test [6], the fraction signal was 0.0015 (inactive).

The molecule `COc1cccc(-n2ncc3c(N/N=C/c4ccncc4)ncnc32)c1` registered a liver cell % of control in test [1] of 106%. Besides, in test [1], the parasite % of control was 21.2% (inactive). In addition, the percent of negative control (+Dex) in test [2] was 156% (active). The z-score in test [2] is 0.175; in test [3], 0.485 (inactive); in test [4] it was 0.337 (inactive); in test [7] (setting [8]), -0.213 (inactive); in test [7] (setting [9]), 0.531. In test [5], the EGFP object count was 14. Besides, the EGFP/DsRed ratio in test [5] was 0.38 (inactive). Besides, the fraction signal in test [6] was 0.0245 (inactive).

On to `COc1ccc2cc(-c3c(-c4ccncc4)nc(-c4ccc(S(C)=O)cc4)n3C)ccc2c1` (configuration not stated), for which, in test [1], the liver cell % of control is 117%. In test [1], the parasite % of control was 121% (inactive). The percent of negative control (+Dex) in test [2] was 93.5% (inactive). Besides, the z-score in test [2] was 0.505; in test [3], -0.78 (inactive); in test [4], 0.151 (inactive); in test [7] (setting [8]) it was -0.944 (inactive); in test [7] (setting [9]), -0.225. Also, the EGFP object count in test [5] was 5. Also, in test [5], the EGFP/DsRed ratio was 0.161 (inactive). Also, the fraction signal in test [6] was -0.0035 (inactive).

`Fc1cccc(COc2ccc(Nc3ncnc4cc(-c5ccc[nH]5)sc34)cc2Cl)c1` had a liver cell % of control in test [1] of 45.8%. Further, in test [1], the parasite % of control is 16.2% (inactive). Also, the percent of negative control (+Dex) in test [2] was 66.5% (inactive). The z-score in test [2] is -1.57; in test [3], 0.215 (inactive); in test [4], -0.371 (inactive); in test [7] (setting [8]), -0.761 (inactive); in test [7] (setting [9]) it was -0.0837. In test [5], the EGFP object count is 3. In test [5], the EGFP/DsRed ratio was 0.034 (inactive). Moreover, the fraction signal in test [6] is -0.0045 (inactive).

Regarding `CCCN1CCC(c2ccc(Nc3nc(Nc4cc(F)ccc4C(N)=O)c4cc[nH]c4n3)c(OC)c2)CC1`, the liver cell % of control in test [1] was 73%. Moreover, in test [1], the parasite % of control was 355% (inactive). Moreover, in test [2], the percent of negative control (+Dex) was 72% (inactive). In addition, the z-score in test [2] is -1.46; in test [3] it was 0.62 (inactive); in test [4] it was -0.577 (inactive); in test [7] (setting [8]), -0.472; in test [7] (setting [9]), 7.31. Further, the EGFP object count in test [5] came out at 22.5. For the same molecule, the EGFP/DsRed ratio in test [5] is 0.237 (inactive). In addition, in test [6], the fraction signal is -0.0085 (inactive).

On to `COc1ccc(-c2cc(C3CNNC3c3ccccn3)ccn2)cc1` (configuration not stated), for which the liver cell % of control in test [1] turned out to be 171%. In test [1], the parasite % of control was 92.3% (inactive). The percent of negative control (+Dex) in test [2] is 104% (inactive). Further, the z-score in test [2] was 1.42; in test [3] it was -0.77 (inactive); in test [4], 2.73 (inactive); in test [7] (setting [8]), -0.36 (inactive); in test [7] (setting [9]), -0.107. In addition, the EGFP object count in test [5] was found to be 3.5. For the same molecule, the EGFP/DsRed ratio in test [5] is 0.0398 (inactive). For the same molecule, the fraction signal in test [6] was -0.0055 (inactive).

For `COc1cc(N2CCN(C(C)C)CC2)ccc1Nc1nc(Nc2cccc3ncccc23)c2cc[nH]c2n1`, in test [1], the liver cell % of control was determined as 96.4%. The parasite % of control in test [1] is 180% (inactive). Besides, in test [2], the percent of negative control (+Dex) is 92.5% (inactive). The z-score in test [2] is -0.235; in test [3] it was 0.32 (inactive); in test [4], -0.489 (inactive); in test [7] (setting [8]), -1.02 (inactive); in test [7] (setting [9]), -0.0497. Besides, the EGFP object count in test [5] was found to be 1. The EGFP/DsRed ratio in test [5] was 0.00687 (inactive). Also, the fraction signal in test [6] was -0.0005 (inactive).
